The source made the active and inactive calls. No rule for the calls is given here.
experiment: inhibition of Brca1/Bard1 split-luciferase complementation, confirmation, counter-screen for Mdm2/MdmX interaction inhibitor project, luminescence, single concentration (AID 504668); details: Brca1/Bard1 bimolecular luciferase complementation counterscreen, at 8 µM, active compounds read high

Compound | inhibition
O=C(/C=C/c1ccc2ccccc2n1)N1CCN(S(=O)(=O)c2ccccc2F)CC1 | 25.5% (active)
O=C(/C=C\c1cn(-c2ccccc2)nc1-c1ccccc1)Nc1nccs1 | 28.9% (active)
Oc1ccc(Br)cc1CNc1cccc2cccnc12 | 25.6% (active)
COc1cc2c(ccc3cc(OC)c(OC)c(O)c32)cc1O | 31.4% (active)
COc1cccc(/C=C2\SC(=S)N(CCCC(=O)N3CCCC3)C2=O)c1 | 35% (active)
CC(=O)Nc1nc(C)c(-c2csc(Nc3ccc(S(N)(=O)=O)cc3)n2)s1 | 31.7% (active)
COc1ccc(C(=O)C(CN2CCOCC2)c2ccccc2)cc1 (centres undefined) | 27.4% (active)
C=CCn1c(O)c(N=NC(=S)Nc2cccc(C)c2)c2ccccc21 | 33.1% (active)
CCCCN(CC)CCNC(=O)c1cc2c(-c3ccc(Cl)cc3)nn(C)c2s1 | 31.2% (active)
S=c1[nH]nc(-c2cc(-c3ccccc3)n[nH]2)n1/N=C/C(Br)=C/c1ccccc1 | 24.2% (active)
O=C(/C=C/c1ccc(Cl)cc1)c1ccc([N+](=O)[O-])o1 | 31.4% (active)
CC1CCN(Cc2c(C(=O)N/N=C/c3ccccc3O)nnn2-c2nonc2N)CC1 | 32.5% (active)
O=C(/C=C/c1ccc(OCc2c(F)cccc2Cl)cc1)N1CCOCC1 | 27.7% (active)
CN1CCN(Cc2cc(COCc3ccccc3)c3cccnc3c2O)CC1 | 29.5% (active)
COc1ccc(-n2c(SCC(=O)Nc3ncc(Cl)cc3Cl)nc3ccccc32)cc1 | 29.2% (active)
Oc1ccc2ccccc2c1N=Nc1ccccn1 | 28% (active)
Oc1c(CN2CCCC2)cc(COCc2ccccc2)c2cccnc12 | 32.2% (active)
CC(C)Cc1nc(Nc2ccc(S(=O)(=O)N3CCCC3)cc2)c2nnn(Cc3ccccc3)c2n1 | 24.1% (active)
Cc1cc(NC(=O)/C=C/C(=O)N(c2ccccc2C)C(C(=O)NC2CCCC2)c2ccc(F)cc2)no1 (centres undefined) | 28.7% (active)
C#CCOCCOCCOCCNc1nc(N2CCN(C(=O)CCCCCCCCCCNC(=O)[C@H](CO)n3cc(CCCSC)nn3)CC2)nc(N2CCN(C(=O)CCCCCCCCCCNC(=O)[C@H](CCCCN)n3cc(C[C@@H](C)CC)nn3)CC2)n1 | 26.6% (active)

Compound | inhibition
CC(=O)NC(=S)Nc1ccc(NC(=S)NC(=O)/C=C/c2ccco2)cc1 | 35% (active)
O=C(c1ccc(S(=O)(=O)c2ccc(F)cc2)c([N+](=O)[O-])c1)N1CCCCCC1 | 30.1% (active)
C=CCNC(=S)N/N=C(\C)c1ccccn1 | 31.6% (active)
CCN(CC)c1ccc(/C=N/NC(=O)c2c(Cl)cnn2C)c(O)c1 | 26.9% (active)
COc1ccc(C(=O)N/N=C(\Cc2ncc[nH]2)c2ccccc2)cc1 | 25.7% (active)
CC(=O)O[C@@H]1C[C@H]2C(C)(C)C(=O)C=C[C@]2(C)[C@H]2CC[C@@]3(C)[C@H](c4ccoc4)OC(=O)[C@H]4O[C@]43[C@@]21C | 33.8% (active)
Oc1ccc(CNc2ccccc2F)c2cccnc12 | 30.8% (active)
CC[C@]1(c2ccccc2OC)ON(c2ccccc2C(F)(F)F)C1=O | 34.6% (active)
N#CC1=C(N)C(C#N)(C#N)C(c2cccnc2)C2CC(c3ccccc3)CC=C12 (centres undefined) | 23.1% (active)
CC1=Nc2cc(C(=O)N3CCCC3)ccc2Sc2c(C)ccc(C)c21 | 23.1% (active)
Cc1ccc(NC(=O)c2ccccc2NS(=O)(=O)c2ccc(F)cc2)cc1S(=O)(=O)N1CCCCC1 | 28.2% (active)
O=C(Nc1ccccc1)c1ccccc1NS(=O)(=O)c1ccc(Cl)s1 | 27.7% (active)
CN1C2CCC1/C(=C\c1ccccc1F)C(=O)/C2=C/c1ccccc1F | 35.1% (active)
CCN(CC)CCNc1cc(C)nc2c1C(=O)C(=O)C=C2N1CCCCC1 | 28.9% (active)
O=C(CCS(=O)(=O)c1ccc(Cl)cc1)Nc1nc(-c2ccncc2)cs1 | 25.6% (active)
COc1ccccc1-c1cc(C(F)(F)F)nc(S(=O)(=O)CCCC(=O)NC(C)C)n1 | 31.4% (active)
C/C(=N/NC(=O)CN(c1ccccc1)S(=O)(=O)c1ccccc1)c1ccccc1O | 26.8% (active)
O=c1c2cc(Br)ccc2nc(-c2cccc(C(F)(F)F)c2)n1O | 29.9% (active)
COc1cc([N+](=O)[O-])cc(/C=N/NC(=O)c2ccc(NC(=O)c3ccc(C)cc3)cc2)c1O | 33.2% (active)
